Measurements reported in PubChem BioAssay (NCI).
Compounds without any hit were thinned out: in the full panel of roughly 79,000, 15% have a hit. Active and inactive are the calls of the source. Cut-off read from the data, not from the text of the source: active = growth inhibition above about 70%; inactive = the rest.

Columns and labels:
[1] = NCI Yeast Anticancer Drug Screen. Data for the rad52 strain (AID 147);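 note: 0% = growth of vehicle-treated control cultures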; conditions: S. cerevisiae rad52 mutant growth inhibition, hits give high values
In short: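 Screen used a yeast mutant impaired in DNA repair. After compound exposure, growth was measured. Values reflect inhibition compared with vehicle-treated cells.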

[2] = NCI Yeast Anticancer Drug Screen. Data for the rad50EPP+ strain (AID 151);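 note: 0% = growth of vehicle-treated control cultures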; conditions: S. cerevisiae rad50 mutant strain, hits give high values
In short: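 Exposing the rad50EPP+ strain to each compound, growth was compared with vehicle-only cultures to give inhibition.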

[3] = NCI Yeast Anticancer Drug Screen. Data for the mgt1 strain (AID 153); conditions: S. cerevisiae mgt1 mutant growth inhibition, hits give high values
In short: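 Genetically defined yeast (mgt1) treated with compound; inhibition of growth expressed against vehicle-treated controls.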

[4] = NCI Yeast Anticancer Drug Screen. Data for the rad50 strain (AID 155);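 note: 0% = growth of vehicle-only cultures of the same strain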; conditions: S. cerevisiae rad50 strain growth inhibition, hits give high values
In short: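 Genetically altered yeast (DNA repair pathway); compound treatment; growth inhibition vs vehicle ctrl.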

[5] = NCI Yeast Anticancer Drug Screen. Data for the mec2-1 strain (AID 157); conditions: S. cerevisiae mec2-1 strain, hits give high values
In short: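 Readout is yeast growth inhibition, normalised to vehicle-treated controls, in the mec2-1 strain exposed to compound.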

[6] = NCI Yeast Anticancer Drug Screen. Data for the rad14 strain (AID 159);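 note: 0% = growth of vehicle-treated control cultures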; conditions: S. cerevisiae rad14 strain growth inhibition, hits give high values
In short: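 Test compounds were applied to a repair-deficient yeast strain. Its growth was then compared with that of cultures given vehicle alone, and inhibition was expressed relative to those controls.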

[7] = NCI Yeast Anticancer Drug Screen. Data for the sgs1 mgt1 strain (AID 161);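 note: 0% = growth of cultures given vehicle only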; conditions: S. cerevisiae sgs1 mgt1 strain, hits give high values
In short: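 This yeast growth screen uses a strain with defined DNA-repair lesions; compound-treated growth is compared with vehicle-treated growth.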

[8] = NCI Yeast Anticancer Drug Screen. Data for the CLN2oe strain (AID 163);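 note: 0% = growth of vehicle-only control cultures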; conditions: S. cerevisiae CLN2oe strain, hits give high values
In short: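 Values reflect how much compound exposure reduced yeast growth, referenced to vehicle-exposed cells. Assay organism is a strain with a defined genetic change affecting cell-cycle control.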

[9] = NCI Yeast Anticancer Drug Screen. Data for the bub3 strain (AID 167); conditions: S. cerevisiae bub3 mutant strain, hits give high values
In short: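 Yeast carrying a defined mutation is treated with each compound, and growth is compared with that of vehicle-exposed cells to give inhibition.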

[10] = NCI Yeast Anticancer Drug Screen. Data for the wt2 strain (AID 169);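 note: 0% = growth of vehicle-treated yeast cultures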; conditions: S. cerevisiae wt2 strain growth inhibition, hits give high values
In short: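 Values express reduction in yeast growth under compound treatment, referenced to vehicle-treated cells.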

[11] = NCI Yeast Anticancer Drug Screen. Data for the mlh1 strain (AID 171);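 note: 0% = growth of vehicle-treated control cultures of the same strain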; conditions: S. cerevisiae mlh1 strain growth inhibition, hits give high values
In short: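 Steps: expose the defined-mutant yeast strain to compound; expose a parallel culture to vehicle; measure growth; express compound effect as inhibition relative to the vehicle culture.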

[12] = NCI Yeast Anticancer Drug Screen. Data for the sgs1 strain (AID 173);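 note: 0% = growth of vehicle-only control cultures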; conditions: S. cerevisiae sgs1 mutant, hits give high values
In short: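 Treat defined-mutant yeast with compound; measure growth; calculate inhibition relative to vehicle-treated cells.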

[13] = NCI Yeast Anticancer Drug Screen. Data for the mlh1 rad18 strain (AID 175); conditions: S. cerevisiae mlh1 rad18 strain growth inhibition, hits give high values
In short: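 Test agents were incubated with a yeast strain of defined genotype (DNA damage repair defect). Inhibition of growth was derived by comparison with vehicle-exposed cultures.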

[14] = NCI Yeast Anticancer Drug Screen. Data for the rad18 strain (AID 177); conditions: S. cerevisiae rad18 mutant growth inhibition, hits give high values
In short: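 A genetically defined yeast mutant impaired in DNA damage repair was treated with test compounds, then its growth was measured against cultures receiving vehicle alone.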

[15] = at 5.0 µM (retest, dose inferred, filed as 0.5)
[16] = at 50.0 µM (retest, dose inferred, filed as 5.0)

Measured: growth inhibition

CC1(C)CC(=O)C(/C=N/c2nc(-c3ccc(Br)cc3)cs2)=C(O)C1
inactive: [1]; at 1.2 µM 11% | [1]; at 3.7 µM 20% | [1]; at 11.0 µM 53% | [2]; at 1.2 µM 5% | [2]; at 3.7 µM 17% | [2]; at 11.0 µM 51% | [3]; at 1.2 µM 4% | [3]; at 3.7 µM 6% | [3]; at 11.0 µM 37% | [4]; at 1.2 µM 3% | [4]; at 3.7 µM 32% | [4]; [15] -4% | [4]; at 11.0 µM 48% | [5]; at 1.2 µM 7% | [5]; at 3.7 µM 11% | [5]; [15] -10% | [5]; at 11.0 µM 35% | [6]; at 1.2 µM 6% | [6]; at 3.7 µM 6% | [6]; at 11.0 µM 36% | [7]; [15] -8% | [8]; at 1.2 µM 1% | [8]; at 3.7 µM 7% | [8]; at 11.0 µM 31% | [9]; at 1.2 µM 3% | [9]; at 3.7 µM 3% | [9]; [15] -22% | [9]; at 11.0 µM 24% | [10]; at 1.2 µM 0% | [10]; at 3.7 µM 3% | [10]; at 11.0 µM 29% | [11]; at 1.2 µM 3% | [11]; at 3.7 µM 5% | [11]; at 11.0 µM 30% | [12]; at 1.2 µM 10% | [12]; at 3.7 µM 15% | [12]; at 11.0 µM 49% | [13]; [15] 0% | [14]; at 1.2 µM 2% | [14]; at 3.7 µM 5% | [14]; at 11.0 µM 37%
active: [1]; at 33.0 µM 95% | [1]; at 100.0 µM 97% | [2]; at 33.0 µM 95% | [2]; at 100.0 µM 98% | [3]; at 33.0 µM 96% | [3]; at 100.0 µM 98% | [4]; at 33.0 µM 94% | [4]; [16] 96% | [4]; at 50.0 µM 99% | [4]; at 100.0 µM 97% | [5]; at 33.0 µM 96% | [5]; [16] 97% | [5]; at 50.0 µM 97.5% | [5]; at 100.0 µM 98% | [6]; at 33.0 µM 95% | [6]; at 100.0 µM 98% | [7]; [16] 98% | [7]; at 50.0 µM 99.2% | [8]; at 33.0 µM 93% | [8]; at 100.0 µM 97% | [9]; at 33.0 µM 96% | [9]; [16] 98% | [9]; at 50.0 µM 98.8% | [9]; at 100.0 µM 98% | [10]; at 33.0 µM 93% | [10]; at 100.0 µM 98% | [11]; at 33.0 µM 96% | [11]; at 100.0 µM 98% | [12]; at 33.0 µM 97% | [12]; at 100.0 µM 98% | [13]; [16] 99% | [13]; at 50.0 µM 98.8% | [14]; at 33.0 µM 96% | [14]; at 100.0 µM 97%
